Measured values taken from PubChem BioAssay AID1347076 (National Center for Advancing Translational Sciences (NCATS), 2019).
Screen size: about 400,000 compounds; about 13,000 (3.2%) were called active. Roughly 18% stayed inconclusive and do not appear here. The list comes from a sample in which actives are over-represented; it also holds similar structures and randomly drawn compounds. Values without a mark were called inactive. Calls come from the whole dose curve; as a rule, active = well fitted cell-killing curve with a large enough effect; inconclusive = small, poorly fitted or top-dose-only effect, or effect the other way; inactive = flat fitted curve, though single readings scatter.

test: qHTS assay for MDR1-selective chemotherapeutics: Primary screen using the drug-selected MDR subline cells KB-V1; conditions: KB-V1 MDR cells viability, CellTiter-Glo, 72 h; series mostly up to 46.1 µM; activity change, negative = cytotoxicity: at the top concentration; note: nearly all actives have a fitted effect of over 60% in size
Summary of the method: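 Drug-selected KB-V1 cells, grown in DMEM lacking phenol red with 10% FBS, receive compound titrations; after three days at 37 degrees C, surviving cell ATP is quantified by CellTiter-Glo luminescence and responses normalized and curve-fitted.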
% is set by controls: 0 for no effect and ±100 for the full control effect; potency is the fitted concentration of half-maximal effect.

| SMILES | activity change, negative = cytotoxicity | Potency |
| --- | --- | --- |
| CC1(C(=O)NS(=O)(=O)c2ccccc2)CCN1C(=O)c1ccccc1 (stereo not drawn) | -0.286% |  |
| Fc1ccccc1COc1ccccc1CNCc1ccncc1 |  | 6.51 µM (active) |
| CCc1nc2ccc(C(=O)NCc3ccc(OC)cc3)cn2c1N(CC)Cc1cccc(Br)c1 | -14.4% |  |
| CCc1nc2c(OCCOc3ccccc3)cccn2c1N(C=O)Cc1ccc(OC)cc1 | -23% |  |
| Cc1cccc(CC(=O)Nc2c3c(nn2-c2cccc(Cl)c2)CS(=O)C3)c1 (stereo not drawn) |  | 20.6 µM (active) |
| CCOc1ccc(S(=O)(=O)N2CCCC(C(=O)N3CCC(C(N)=O)CC3)C2)cc1Cl (stereo not drawn) | -2.55% |  |
| CC(=O)c1ccc(NC(=O)c2nc(-c3ccc(C)cc3)n3c2CCCCC3)cc1 |  | 20.6 µM (active) |
| COC(=O)c1cc(NC(=O)c2ccco2)ccc1N1CCOCC1 | -2.65% |  |
| CC(C)NC(=O)C1(C)CCCCN1Cc1cccc(C(F)(F)F)c1 (stereo not drawn) | -13.8% |  |
| Cc1ccc(CSc2ccc(S(=O)(=O)N3CCCCC3)cn2)cc1 | 2.58% |  |
| O=C(Nc1ccc(Cl)cn1)c1ccccc1-c1ccccc1 | -17.1% |  |
| CCCN1CCN(C(=O)CCCNC(=O)c2ccc(Cl)cc2)CC1 | -6.51% |  |
| COc1ccc(C2c3c(oc4ccccc4c3=O)C(=O)N2Cc2ccc3c(c2)OCO3)cc1 (stereo not drawn) | 12.9% |  |
| Nc1ccc(/C=C/c2ccnc3ccccc23)c([N+](=O)[O-])c1 | -13.2% |  |
| Cc1cc(Cl)ccc1-c1nc(NCCN(C)C)nc2ccsc12 | 1.27% |  |
| CCCCNC(=O)c1ccccc1NC(=O)C1=C(C)OCCS1 | -18.7% |  |
| CN(C)c1cccc2ccccc12 | 12.3% |  |
| Cc1cccc(CSc2nnc(Cn3c(=O)sc4ccccc43)n2C)c1 | -15.3% |  |
| CCCC(=O)N1CCC1(C)C(=O)NS(=O)(=O)c1ccc(Cl)cc1 (stereo not drawn) | 3.14% |  |
| CCCCCCN1C[C@@H](O)[C@H](n2cc(COC(=O)c3ccccc3)nn2)C[C@@H]1c1ccc(Cl)cc1 | -19.6% |  |
| CCOC(=O)c1cn(Cc2cccc(C)c2)nn1 | 10.5% |  |
| COC(=O)[C@H]1C[C@H](OC(=O)NCc2ccccc2)[C@@]2(O)CN(S(=O)(=O)c3ccc(C)cc3)CC2[C@H]1C(=O)OC (stereo partly drawn) | 6.07% |  |
| O=C1c2cccc3cccc(c23)N1CN1CCN(c2ccccn2)CC1 |  | 5.8 µM (active) |
| Cn1c(C(=O)NCCCN2CCN(c3cccc(Cl)c3)CC2)cc2c(=O)n(C)c3ccccc3c21 | 15.4% |  |

| SMILES | activity change, negative = cytotoxicity | Potency |
| --- | --- | --- |
| COc1cccc(NC(=O)CSC2=Nc3ccccc3C3=NC(CC(=O)NC4CCCCC4)C(=O)N23)c1 (stereo not drawn) | 2.59% |  |
| Cc1cc(C)cc(NC(=O)CSCc2cnn(-c3ccccc3)c2-n2cccc2)c1 |  | 18.4 µM (active) |
| Cc1ccnc(SC2CC(=O)N(c3ccccc3)C2=O)n1 (stereo not drawn) | 18.5% |  |
| CSC1=NN(c2ccccc2)CN(c2ccccc2)N1C | -10.4% |  |
| CCCN(Cc1cc2cccc(C)c2[nH]c1=O)S(C)(=O)=O | 0% |  |
| Cc1ccc(CN(C)CC(=O)Nc2cccc([N+](=O)[O-])c2)o1 | 0% |  |
| O=C(COc1ccccc1F)NNC(=O)c1ccc(N2CCCCC2)c([N+](=O)[O-])c1 |  | 16.4 µM (active) |
| Cc1ccc(C(=O)OCC(=O)N2CCCCCC2)cc1S(=O)(=O)N1CCOCC1 |  | 14.6 µM (active) |
| COC(=O)[C@@]1(Sc2ccc(C)cc2)CC(=O)N(c2cccc(SC)c2)[C@@H]1c1ccccc1 |  | 20.6 µM (active) |
| CC(C)n1ncc2c(C(=O)Nc3ccc(CC#N)cc3)cc(C3CC3)nc21 | -15.1% |  |
| Cc1ccc(C(=O)N/C(=C\c2cn(C)c3ccccc23)C(=O)N2CCN(C)CC2)cc1 | 7.97% |  |
| COc1ccc(C(=NN)c2ccc(OC)cc2)cc1 | 7.65% |  |
| O=C(CCC1CCCC1)N=C1SC2CS(=O)(=O)CC2N1Cc1ccccc1 (stereo not drawn) | 2.21% |  |
| COc1ccc(CSc2nc(N3CCOCC3)c3c(c2C#N)CC(C)(C)OC3)cc1 | -7.53% |  |
| Cc1c(Nc2cc(N3CCCC(C)C3)c3nonc3c2[N+](=O)[O-])c(=O)n(-c2ccccc2)n1C (stereo not drawn) | 13.6% |  |
| COc1ccc2[nH]c(C(=O)N3CCN(C)CC3)c(C)c2c1 | 13.6% |  |
| COc1ccc2c(c1)CCNC2Cc1ccc(OC)c(O)c1 (stereo not drawn) | -11.2% |  |
| Cc1ccc(Cn2cc(CN3CC(N4CCN(C)CC4)CS3(=O)=O)nn2)cc1 (stereo not drawn) | -0.565% |  |
| CN(C)C1CN(Cc2cn(Cc3ccccc3)nn2)S(=O)(=O)C1 (stereo not drawn) | 12% |  |
| CC(C)(C)c1ccc(C(=O)Nc2ccc3c(c2)CCCN3C(=O)c2cccs2)cc1 |  | 20.6 µM (active) |
| O=C(Cn1nnc(-c2ccc3c(c2)OCO3)n1)NCc1ccco1 | 17.1% |  |
| COc1cccc(CNC(=O)CN2C(=O)CCc3cc(S(=O)(=O)N4CCOCC4)ccc32)c1 | -9.66% |  |
| COc1cccc(CNCc2c(C(=O)O)n(Cc3ccc(C)cc3)c3cc(C)ccc23)c1OC | -12.2% |  |
| CO[C@@H]1CN(C)C(=O)c2cc(NC(=O)C3CC3)ccc2OC[C@H](C)N(C(=O)CN2CCOCC2)C[C@@H]1C | 1.93% |  |
